Experimental data from PubChem BioAssay AID1259418 (Broad Institute, 2018).
Out of some 3,400 compounds screened, about 840 (25%) were called active. Another 11% or so got no clear call; they are omitted. The list is a sample of the results. Potency and affinity values are given separately. A number with no mark means an inactive call.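 The calls were made as follows: active = fitted half-maximal concentration of signal decrease at or below twice the sample's top tested concentration; inconclusive = flat curve between -70 and -30 percent, or poor fit; inactive = flat within 30 percent, signal rise, or potency above limit.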

Assay: T. gondii growth inhibition with IFN-gamma, dose response, cell-based, ME49Luc, HeLa, luciferase, 72 h (AID 1259418)
Conditions: T. gondii ME49Luc in IFN-y HeLa, active compounds read low, -100% = high-dose IFN-γ control wells; at 19.5 µM unless noted
Work on `CC1CCCN(c2nc(-c3ccc(Cl)cc3)nc3ccccc23)C1` (stereo not given) yielded a max activity of -6.84% [at 2.6 µM].
With `COc1ccccc1-c1nc(C)c(-c2ccc(SCc3cccc(C)c3)nn2)s1` the max activity was 12.4% [at 10 µM].
Molecule `COCCCNC1=NCCNC12CCN(S(=O)(=O)c1ccc(C)c(C)c1)CC2` has a max activity of 15.1% [at 0.16 µM].
For `Clc1ccccc1CSc1nc(NC2CCCCC2)c2ccccc2n1`, the max activity was 13.8%.
For `Cc1ccc(-c2nc3c(s2)CN(C(=O)Nc2ccccc2C(F)(F)F)CC3)cc1`, the max activity was 101% [at 10 µM].
`COc1ccc(-c2nc(Nc3cc(C)ccc3C)c3ccccc3n2)cc1` showed a max activity of 25.6%.
`CCCNC(=O)N1[C@H](C#N)[C@@H](c2ccc(-c3ccccc3F)cc2)[C@H]1CO` showed a max activity of -20.5% [at 0.6 µM].
`CCCNC(=O)N1[C@H](C#N)[C@H](c2ccc(-c3ccccc3F)cc2)[C@H]1CO` showed a max activity of -14.6%.
In the case of `CCc1nc(OCC(=O)Nc2cc(Cl)c(OC)cc2OC)c2ccccc2n1`, the max activity is reported as 17% [at 0.16 µM].
For `COc1ccc(OC)c(NC(=O)N2CCc3nc(-c4ccc(C)cc4)sc3C2)c1`, the max activity was 13.3%.
In the case of `CN1C(=O)CCc2cc(NC(=O)c3ccco3)ccc21`, the max activity is reported as 172%.
For `COc1ccc(OC)c(NC(=O)N2CCc3nc(-c4ccccc4)sc3C2)c1`, the max activity was 6.12%.
For `CCC(C(=O)N1CCC[C@@H]1C(=O)NCCc1csc(-c2ccccc2)n1)c1ccccc1` (stereo not given in full), the max activity was 13.1% [at 2.6 µM].
`Cc1ccc(CN2CCCn3nc(C(=O)N4CCC(N5CCCCC5)CC4)cc3C2=O)cc1` gave a max activity of -18.3% [at 5 µM].
With `O=C(Nc1ccc(-c2nc(-c3ccccc3)co2)cc1)NC1CCCCC1` the max activity was 71.1%.
With `Fc1cccc(-c2noc(-c3ccc(N4CCC(N5CCCCC5)CC4)nc3)n2)c1` the max activity was 21.6% [at 5 µM].
For `Cc1ccc(-c2nc(Cn3nnc(-c4nc(-c5ccc(Br)cc5)no4)c3C)c(C)o2)cc1`, the max activity was 26.9%.
Work on `Cc1cccc(-c2noc(-c3ccc(N4CCC(N5CCCCC5)CC4)nc3)n2)c1` yielded a max activity of 26.5% [at 10 µM].
`O=C(Cn1cccc1-c1nc(-c2ccccc2)cs1)N1CCC(N2CCCCC2)CC1` showed a max activity of 7.65% [at 10 µM].
Work on `Cc1ccc(Nc2ncnc3c2cnn3-c2ccc(Cl)cc2)cc1` yielded a max activity of 81.3% [at 10 µM].
Molecule `O=C(Nc1ccc(Br)cc1)Nc1ccc(-c2nc(-c3ccccc3)co2)cc1` has a max activity of -11.6%.
With `CCc1cc(C(=O)Nc2ccc(C)cc2-c2cc(C)[nH]n2)c2c(C)noc2n1` the max activity was 19.5% [at 10 µM].
`O=C(NCCN1CCCC1)[C@H]1[C@H](CO)[C@H]2Cn3c(cccc3=O)[C@H]2N1Cc1ccccn1` showed a max activity of 48.1%.
`C=CCN1C(=O)COC2(CCN(Cc3ccc(C)s3)CC2)C1C` (stereo not given) showed a max activity of 27.2%.
Work on `COc1ccc(NC(=O)CN2CCC3(CC2)N=C(c2ccc(F)cc2)C(=O)N3)cc1OC` yielded a max activity of -16.1% [at 10 µM].
In the case of `Cc1ccc2c(c1)cc(S(=O)(=O)c1ccccc1)c(=O)n2CC(=O)N1CCCC1`, the max activity is reported as -8.58% [at 5 µM].
`Cc1ccc2c(c1)cc(S(=O)(=O)c1ccccc1)c(=O)n2CC(=O)N1CCCCC1` gave a max activity of -6.78% [at 0.68 µM].
For `Clc1ccccc1-c1nc(NCCN2CCCc3ccccc32)c2ccccc2n1`, the max activity was 37.1%.
In the case of `Cc1ccc(-c2nc(CN3CCN(C(=O)Nc4cccc(C)c4)CC3)c(C)o2)cc1`, the max activity is reported as -23.6%.
`CCc1ccc(NC(=O)N2CCN(Cc3nc(-c4ccc(C)cc4)oc3C)CC2)cc1` showed a max activity of -17.1% [at 0.68 µM].
In the case of `CCCNC(=O)N1CCN(Cc2nc(-c3ccc(OCC)cc3)oc2C)CC1`, the max activity is reported as 7.68%.
Work on `Cc1ccc(NC(=O)N2CCN(Cc3nc(-c4ccc(C)cc4)oc3C)CC2)cc1` yielded a max activity of 13.6% [at 0.16 µM].
`Cc1ccc(-c2nc(CN3CCN(C(=O)Nc4ccc(Cl)cc4)CC3)c(C)o2)cc1` showed a max activity of 22.8% [at 0.16 µM].
`CCOC(=O)c1ccc(NC(=O)N2CCN(Cc3nc(-c4cccc(Cl)c4)oc3C)CC2)cc1` gave a max activity of 13.5% [at 1.35 µM].
With `Cc1ccc(-c2nc(CN3CCN(C(=O)NC(C)C)CC3)c(C)o2)cc1` the max activity was -10.1% [at 0.35 µM].
Work on `Cc1ccc(NC(=O)N2CCN(Cc3nc(-c4ccccc4C)oc3C)CC2)cc1` yielded a max activity of 9.16% [at 2.6 µM].
For `COC(=O)c1cccc(NC(=O)Nc2ccc(-c3nc(-c4ccc(C)cc4C)co3)cc2)c1`, the max activity was 21.2%.
For `Cc1ccc(-c2coc(-c3ccc(NC(=O)c4ccccc4)cc3)n2)c(C)c1`, the max activity was 20.4% [at 10 µM].
`Cc1ccc(-c2coc(-c3ccc(NC(=O)Nc4ccc5c(c4)OCCO5)cc3)n2)c(C)c1` showed a max activity of 48.2%.
`Cc1ccc(CNC(=O)C2(C)CCC(=O)N2CCc2c[nH]c3ccccc23)cc1` (stereo not given) gave a max activity of -12.5% [at 0.35 µM].
For `O=C(Nc1ccc(-c2nc(-c3ccccc3)co2)cc1)Nc1ccccc1Br`, the max activity was 65.8% [at 10 µM].
Molecule `Cc1ccc2c(c1C)-n1cccc1C1(CCN(C(=O)CC(C)C)CC1)N2` has a max activity of 7.04% [at 0.68 µM].
For `O=C(Cc1ccccc1Cl)N1CCC2(CC1)Nc1ccccc1-n1cccc12`, the max activity was 15.3% [at 10 µM].
Molecule `COc1ccc(S(=O)(=O)N2CCC[C@@H]2C(=O)NCCc2csc(C)n2)cc1Cl` has a max activity of 8.05% [at 10 µM].
Molecule `CCOCCCNC(=O)c1ccc2ccc(N3CCN(CC4CC4)CC3)n2c1` has a max activity of 42.5%.
Molecule `CCOc1cccc(-c2noc(-c3nnn(Cc4nc(-c5cccc(C)c5)oc4C)c3C)n2)c1` has a max activity of 8.84%.
Molecule `CCOc1ccc(-c2nc(CN3CCN(C(=O)Nc4cccc(OC)c4)CC3)c(C)o2)cc1` has a max activity of 16.9% [at 0.35 µM].
With `Cc1ccccc1-c1nc(CN2CCN(C(=O)Nc3ccccc3)CC2)c(C)o1` the max activity was -12.3% [at 2.6 µM].
`COc1ccc(NC(=O)N2CCN(Cc3nc(-c4ccc(C)cc4)oc3C)CC2)cc1OC` gave a max activity of 9.7%.
With `CCOc1ccc(-c2nc(CN3CCN(C(=O)NCCc4ccccc4)CC3)c(C)o2)cc1` the max activity was -9.01% [at 0.68 µM].
